From PubChem BioAssay
G9a inh: G9a (human) methyltransferase inhibition. Potency, µM (series often up to 102 µM), without a hit: at the top dose activity, negative = inhibition, usual class: inhibitors. G9a H3K9 monomethylation, AlphaScreen, 2 h. Q96KQ7. AID 504332. actives 8.8% (n = 350,000); further: on the % scale 0 is the no-effect control and ±100 the full control effect; nearly all actives have a fitted effect of over 75% in size
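Compounds were preincubated with 20 nM G9a for 15 min, after which biotinylated H3K9 peptide (500 nM) and SAM (20 uM) started a 2 h room-temperature reaction. Monomethylated product was quantified by antibody-based AlphaScreen chemiluminescence.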
HP1b binding inh: inhibitors of HP1-beta chromodomain binding to methylated histone tails; AID 540317; actives 0.56% (n = 390,000); Potency, µM (titrated, usually from 114 µM), without a hit: at the top dose activity change, negative = inhibition, most hits filed as inhibitors; AlphaScreen HP1-beta / biotin-H3K9me3 peptide binding; P83916; further: nearly all actives have a fitted effect of over 70% in size
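HP1-beta protein (50 nM final) preincubated 30 min at room temperature with biotinylated H3(1-18)K9me3 peptide (50 nM) in PBS pH 7.4, 0.01% Tween-20, then compound added for 30 min. AlphaScreen streptavidin donor/nickel chelate acceptor beads (10 ug/mL final), 30 min dark, luminescence read.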
Sfp PPTase inh: Sfp phosphopantetheinyl transferase inhibition. actives 3.5% (n = 310,000). Q9F4F7. Biochemical Sfp PPTase activity, qHTS. Potency, µM, for inactives: largest response in the series, negative = inhibition, actives largely listed as inhibitors. AID 1490;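 further: the enzyme is Sfp with the accession as filed and its product quenches rhodamine fluorescence; 0% = enzyme reaction without inhibitor and -100% = no enzyme wells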
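Fluorescence-quenching assay: 15 nM Sfp-PPTase preincubated 15 min at room temperature with compound, then 5 uM rhodamine-CoA and 12.5 uM BHQ-2-labelled YbbR peptide added. Fluorescence (ex 525/em 598 nm) read at start and after 30 min; difference gives rate.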
BAZ2B inh: blocks human BAZ2B. AlphaScreen BAZ2B-H3K14Ac peptide displacement. actives 4.4% (n = 360,000). Potency, µM (top dose mostly 114 µM), without a hit: at the top dose activity change, negative = inhibition, usual class: inhibitors; further: on the % scale 0 is the no-effect control and ±100 the full control effect; nearly all actives have a fitted effect of over 60% in size
Target sequence (Q9UIF8 whole entry, looked up): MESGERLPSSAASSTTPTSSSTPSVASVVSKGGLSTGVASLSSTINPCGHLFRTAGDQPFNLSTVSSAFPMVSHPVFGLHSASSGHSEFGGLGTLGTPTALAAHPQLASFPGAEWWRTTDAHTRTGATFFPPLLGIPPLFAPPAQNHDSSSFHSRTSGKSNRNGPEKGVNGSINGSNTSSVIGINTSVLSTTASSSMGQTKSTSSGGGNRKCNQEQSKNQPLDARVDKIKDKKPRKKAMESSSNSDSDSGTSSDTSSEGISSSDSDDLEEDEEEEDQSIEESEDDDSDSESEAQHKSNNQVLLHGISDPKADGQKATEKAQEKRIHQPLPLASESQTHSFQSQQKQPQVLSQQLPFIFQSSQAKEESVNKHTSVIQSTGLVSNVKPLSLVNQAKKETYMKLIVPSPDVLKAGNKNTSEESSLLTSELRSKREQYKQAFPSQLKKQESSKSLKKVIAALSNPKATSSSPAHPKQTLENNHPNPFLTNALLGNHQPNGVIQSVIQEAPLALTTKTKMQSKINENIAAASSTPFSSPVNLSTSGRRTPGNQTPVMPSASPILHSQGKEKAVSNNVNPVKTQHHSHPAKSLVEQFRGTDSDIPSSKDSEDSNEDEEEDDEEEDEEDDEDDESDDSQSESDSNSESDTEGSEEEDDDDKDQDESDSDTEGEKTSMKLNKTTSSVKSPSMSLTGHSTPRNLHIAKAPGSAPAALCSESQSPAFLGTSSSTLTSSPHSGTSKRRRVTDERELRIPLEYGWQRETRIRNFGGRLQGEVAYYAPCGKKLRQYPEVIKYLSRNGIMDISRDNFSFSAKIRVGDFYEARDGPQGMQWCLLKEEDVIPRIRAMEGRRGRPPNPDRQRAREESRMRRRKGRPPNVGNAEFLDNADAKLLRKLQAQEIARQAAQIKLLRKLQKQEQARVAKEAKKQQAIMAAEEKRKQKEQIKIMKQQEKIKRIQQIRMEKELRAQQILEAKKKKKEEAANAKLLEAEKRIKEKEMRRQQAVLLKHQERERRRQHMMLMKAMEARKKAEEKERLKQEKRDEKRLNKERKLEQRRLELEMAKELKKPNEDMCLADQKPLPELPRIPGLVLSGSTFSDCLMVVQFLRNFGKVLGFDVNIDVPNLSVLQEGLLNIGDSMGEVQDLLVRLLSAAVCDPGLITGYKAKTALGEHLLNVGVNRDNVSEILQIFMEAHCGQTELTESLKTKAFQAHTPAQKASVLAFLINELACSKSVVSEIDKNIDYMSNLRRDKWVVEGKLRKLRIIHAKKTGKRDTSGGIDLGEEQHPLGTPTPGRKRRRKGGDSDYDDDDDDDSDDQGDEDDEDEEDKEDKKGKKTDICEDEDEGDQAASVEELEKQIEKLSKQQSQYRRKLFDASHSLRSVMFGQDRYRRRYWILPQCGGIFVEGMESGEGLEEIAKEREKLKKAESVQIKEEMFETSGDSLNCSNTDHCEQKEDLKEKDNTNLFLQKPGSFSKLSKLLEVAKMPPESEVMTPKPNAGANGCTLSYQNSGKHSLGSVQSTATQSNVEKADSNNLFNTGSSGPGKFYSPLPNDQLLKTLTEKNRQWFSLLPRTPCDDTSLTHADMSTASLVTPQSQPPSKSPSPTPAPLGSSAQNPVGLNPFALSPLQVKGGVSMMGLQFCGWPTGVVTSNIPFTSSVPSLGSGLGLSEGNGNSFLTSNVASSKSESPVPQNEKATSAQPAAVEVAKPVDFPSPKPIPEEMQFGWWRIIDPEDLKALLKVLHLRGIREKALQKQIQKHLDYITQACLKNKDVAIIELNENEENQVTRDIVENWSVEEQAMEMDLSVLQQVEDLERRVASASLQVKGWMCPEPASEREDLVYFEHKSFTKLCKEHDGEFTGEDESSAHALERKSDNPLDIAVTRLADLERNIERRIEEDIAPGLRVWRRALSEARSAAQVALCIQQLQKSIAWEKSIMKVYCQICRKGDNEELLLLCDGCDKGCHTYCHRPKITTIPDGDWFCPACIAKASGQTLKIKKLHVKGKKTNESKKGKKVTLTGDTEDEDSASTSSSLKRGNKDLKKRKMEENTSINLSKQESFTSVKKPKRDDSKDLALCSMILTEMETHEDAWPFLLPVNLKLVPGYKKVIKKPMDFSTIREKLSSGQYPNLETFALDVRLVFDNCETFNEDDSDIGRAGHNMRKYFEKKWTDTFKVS
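Compounds, titrated to a top concentration of 110 uM, were incubated 30 min at room temperature with preformed BAZ2B/acetyl-K14 H3 peptide complex (50 nM each). Proximity signal was measured by AlphaScreen after 20 min with beads.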
JMJD2A Tudor: inhibitors of human JMJD2A Tudor domain; O75164; Potency, µM (titrated, usually from 114 µM), for the others: at the top dose activity change, negative = inhibition, most hits filed as inhibitors; AlphaScreen JMJD2A-Tudor / H3K4me3 peptide binding; actives 4.4% (n = 390,000); further: on the % scale 0 is the no-effect control and ±100 the full control effect; nearly all actives have a fitted effect of over 50% in size
* = called active by the depositor; ? = inconclusive; . = not tested or not shown; ! = not active in a repeat; [ ] = another dose, or the depositor's remark. In the library only some 12% were active in any assay of this set; here they are far more common. The call rests on the fitted dose curve; in most records, active means well fitted curve in the direction sought with a large enough effect; inconclusive means small, poorly fitted or top-dose-only effect, or another doubt; inactive means no such curve, though single readings can be large; an effect the other way counts as inactive or inconclusive. Potency means the concentration at half of the fitted maximal effect.

SMILES	G9a inh	HP1b binding inh	Sfp PPTase inh	BAZ2B inh	JMJD2A Tudor
Cc1ccc(CN2CCNC(=O)C2CC(=O)NC2CCCCCC2)cc1 (centres undefined)	56.2µM*	56.5%	8.1%	-23.0%	-22.8%
COc1cc(/C=C2\C(C)=C(C#N)c3nc(N)c(C#N)c(C)c32)ccc1OCC(=O)O	25.1µM*	5.9%	?	56.2µM*	-31.2%
Cc1cc2ccccn2c1C(C[N+](=O)[O-])c1ccc(N(C)C)cc1 (centres undefined)	10µM*	?	-19.7%	8.91µM*	11.2µM*
COc1ccc(/C=N/NC(=O)c2ccncc2)c(OC)c1	-16.6%	50.2%	4.3%	3.1%	-8.4%
CN(C)S(=O)(=O)c1cccc(-n2sc3ccccc3c2=O)c1	-127.9%	-12.3%	1.58µM*	4.47µM*	14.1µM*
NC(=O)C1CCN(c2ccc3c(c2)S(=O)(=O)c2ccccc2C3=O)CC1	.	38.4%	.	.	-11.2%
CCOc1ccccc1NC(=O)CNC(=O)N1CC(=O)Nc2ccccc21	40.8%	76.0%	14.4%	-14.3%	-4.9%
C#CCn1c(=NC(=O)c2cccs2)sc2cccc(OC)c21	-10.2%	15.5%	79.4µM*	-3.8%	-27.8%
COc1cccc(CN2CCN(C(=O)c3ccco3)CC2)c1	20µM*	?	?	28.2µM*	28.2µM*
CCOc1ccc(N(CC(=O)NCC2CCCO2)S(=O)(=O)c2ccc(Cl)cc2)cc1 (centres undefined)	5.9%	-1.0%	3.1%	9.1%	-11.7%
CCc1ccc(NS(=O)(=O)c2ccc3[nH]cc(C(=O)N(C)Cc4ccco4)c(=O)c3c2)cc1	89.1µM*	5.3%	3.1%	?	-29.7%
COc1ccc(S(=O)(=O)Nc2nnc(CC(C)(C)C)s2)cc1	35.5µM*	4.3%	-2.9%	-29.9%	4.8%
O=C(O)c1ccc(Cn2cnc3cccnc32)cc1	39.8µM*	40.9%	-15.4%	-5.6%	-14.9%
CC1NC(=O)c2ccccc2-n2c1nc1cc(F)ccc1c2=O (centres undefined)	14.3%[0.501 µM]	.	.	6.1%	.
Fc1ccc(C(c2nnnn2C2CCCC2)N(Cc2ccco2)CC2CCCO2)cc1 (centres undefined)	1.2%[59 µM]	-14.7%	-3.0%	-3.3%	-1.5%[11.4 µM]
CCc1nnc2c3ccccc3nc(Nc3ccc(F)c(Cl)c3)n12	-0.1%[59 µM]	37.9%	.	3.5%	11.3%
COc1ccc(/C=C2\SC(=S)N(CCC(=O)NC3CCCC3)C2=O)cc1OC	6.8%	-4.2%	?	-0.4%	-9.1%
O=C(Cn1cnc2c(oc3ccccc32)c1=O)c1ccccc1	-8.1%[59 µM]	35.2%	13.7%	-27.1%	-12.2%
C[C@@H]1C[C@@H]2[C@H]3CCC4=CC(=O)C=C[C@]4(C)[C@]3(F)[C@@H](O)C[C@]2(C)[C@@]1(O)C(=O)CO	17.6%[21.5 µM]	.	2.5%	.	.
CCN(CC)S(=O)(=O)c1ccc(OC)c(NC(=O)/C=C/c2ccco2)c1	.	?	25.1µM*	70.8µM*	-5.1%[11.4 µM]
CCOc1ccc(NC(=S)N2C3CCCC2CC(NC(=O)C2CC2)C3)cc1 (centres undefined)	-42.4%	34.2%	6.2%	1.4%	-15.0%
O=C(Nc1ccc2nc3n(c(=O)c2c1)CCCCC3)C(=O)N1CCN(c2ccccc2F)CC1	-1.8%	3.2%	11.9%	15.4%	35.5µM*
CCNC(=O)C1CCN(S(=O)(=O)c2ccc(F)cc2)CC1	-39.9%	-10.3%	13.9%	5.9%	25.1µM*
CC1CC2(CCCCC2)N2C(=O)C(=O)c3cccc1c32 (centres undefined)	70.8µM*	?	6.2%	?	?
Cc1sc(NC(=O)c2cc(-c3ccccc3)nc3ccccc23)c(C(N)=O)c1C	15.5%[59 µM]	19.2%	-12.3%	-28.7%	-14.5%
SMILES	G9a inh	HP1b binding inh	Sfp PPTase inh	BAZ2B inh	JMJD2A Tudor
Cc1onc(-c2c(F)cccc2Cl)c1C(=O)NCCN1CCNC1=O	9.9%	10.6%	17.3%	-3.0%	-10.3%
CCOC(=O)N1CCN(C(=O)C2CC(=O)N(c3ccccc3)C2)CC1 (centres undefined)	.	3.6%	-2.4%	2.9%	-15.3%
Cc1ccccc1C(=O)NC1CCN(C(=O)N(c2ccccc2)c2ccccc2)CC1	18.1%[2.33 µM]	42.2%	?	-4.1%	-6.4%
O=C(C[n+]1ccccc1)Nc1c(Cl)cc(Cl)cc1Cl	.	25.4%	20µM*	35.5µM*	-8.4%
CCOC(=O)c1c(C)n(C)c2ccc(OC)c(NC(=O)CCN3CCC(Cc4ccccc4)CC3)c12	-0.9%	33.3%	-17.9%	2.7%	-5.8%
COc1ccc(CCNc2nc(C)nc3c2oc2ccccc23)cc1OC	7.1%[12.7 µM]	18.7%	28.2µM*	-34.3%	-24.8%
O=C(Nc1ncn[nH]1)c1ccccc1O	-0.1%[59 µM]	42.3%	13.5%	79.4µM*	-27.0%
CCc1ccc2oc(-c3cc(NC(=O)c4cc([N+](=O)[O-])ccc4N4CCOCC4)ccc3Cl)nc2c1	?	-5.1%	.	?	-33.2%
CC1=NN(c2ccc(Cl)cc2)C(=O)C1C(c1cccc(O)c1)c1c(C)[nH]n(-c2ccc(Cl)cc2)c1=O (centres undefined)	?	?	11.4%	44.7µM*	56.2µM*
COc1ccccc1/C=C(/C(=O)NCCCn1ccnc1)c1ccccc1	-41.5%	34.4%	8.2%	?	-26.5%
CN(CCC1CCCCO1)C(=O)CCc1nnc(Cc2c[nH]c3ccccc23)o1 (centres undefined)	79.4µM*	35.3%	5.7%	-14.6%	-7.6%
CCn1nc(C)cc1-c1n[nH]c(=S)n1N	2.82µM*	?	44.7µM*	?	8.91µM*
C=CCc1cccc(C2C(C)CCC3C(=O)N4C(CCC(C)C4c4cccc(CC=C)c4)C(=O)N32)c1 (centres undefined)	.	.	-23.2%	.	.
CCN(CC)S(=O)(=O)c1ccc(N2CCCCC2)c(NC(=O)/C=C/c2ccc(OC)c(OC)c2)c1	14.0%[59 µM]	28.5%	17.2%	3.3%	-9.6%
c1ccc(COc2ccc(OCCCCN3CCCCC3)cc2)cc1	8.91µM*	-37.9%	-32.5%	39.8µM*	7.08µM*
O=C(NC(=S)Nc1ccccc1Cl)c1cncc(C#Cc2ccccc2)c1	4.9%	7.0%	-0.2%	6.8%	-1.4%
c1ccc(C2[C@H]3CN(Cc4cccnc4)[C@H](c4ccccc4)C34CC2(c2cccnc2)C4)cc1 (some centres undefined)	-37.2%[59 µM]	-13.7%	56.2µM*!	?	?
COc1ccc(OCCCN(C)Cc2ccccc2)cc1	12.6µM*	?	-13.7%	?	25.1µM*
C=CCNC(=S)NNc1nc2sc3c(c2c(=O)[nH]1)CC(C)(C)OC3	.	7.5%	7.08µM*	-4.5%	-5.5%
CN1C/C(=C/c2ccsc2)C(=O)/C(=C/c2ccsc2)C1	?	-9.7%	-13.6%	?	?
COc1ccccc1/C=C1/SC(=S)N(CCC(=O)Nc2cccnc2)C1=O	23.8%	24.3%	16.7%	-1.7%	?
O=[N+]([O-])c1cccc(-c2ccc(/C=N/n3c(-c4ccccc4)n[nH]c3=S)o2)c1	?	0.8%	-18.0%	-4.6%	-9.5%
CCCCn1c(SCC(=O)c2cc(OC)ccc2OC)nc2cc(S(N)(=O)=O)ccc21	?	34.4%	-8.8%	7.4%	-8.2%
CCCc1nc(NC(=O)c2ccccc2)nc(NC(=O)c2ccccc2)n1	70.8µM*	24.3%	-11.0%	19.2%	-11.6%
CN(C)C(=O)c1ccc(-c2cncnc2NCc2ccccc2)cc1	1.0%[0.501 µM]	.	14.4%	.	.
COc1ccc(-n2c(Cc3cccn3C)nnc2SCC(=O)Nc2cccc(OC)c2)cc1	50.1µM*	10.8%	-12.0%	?	-34.3%
Cc1c(NC(=O)c2ccco2)cccc1-c1nc2cccnc2s1	14.1µM*	22.1%	?	3.9%	?
O=C(NCc1ccccc1)Nc1cccn(Cc2c(F)cccc2Cl)c1=O	.	26.0%	-5.6%	?	-30.2%
